Results as given in the supplement of paper PMC8728848.
The sample as a whole holds a higher share of the strongest signals than the screen did.

What was measured:
Assay in all cases: glycan array binding signal (z-score within array); higher = stronger binding
Conditions in all cases: glycan notation: IUPAC condensed, linker removed; mutation: H84T
Fuc(a1-2)Gal(b1-3)GlcNAc = target: Fuc(a1-2)Gal(b1-3)GlcNAc
Summary of the method: (§1)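 Columns mapping to the same glycan were averaged after glycan names were converted to IUPAC-condensed notation. The data come from 3228 arrays in the Consortium for Functional Glycomics database, limited to those with an available protein sequence. Binding is reported as a within-array Z-score averaged across arrays of one protein sequence and across linkers.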

[1] = target: Fuc(a1-2)Gal(b1-3)GlcNAc(b1-2)Man(a1-3)[Fuc(a1-2)Gal(b1-3)GlcNAc(b1-2)Man(a1-6)]Man(b1-4)GlcNAc(b1-4)[Fuc(a1-6)]GlcNAc
Summary of the method: as §1

[2] = target: Fuc(a1-2)Gal(b1-4)GlcNAc(b1-3)Gal(b1-4)GlcNAc(b1-2)Man(a1-3)[Fuc(a1-2)Gal(b1-4)GlcNAc(b1-3)Gal(b1-4)GlcNAc(b1-2)Man(a1-6)]Man(b1-4)GlcNAc(b1-4)GlcNAc
Summary of the method: as §1

[3] = target: Fuc(a1-2)Gal(b1-4)[Fuc(a1-3)]GlcNAc(b1-3)[Neu5Ac(a2-6)Gal(b1-4)GlcNAc(b1-6)]Gal(b1-4)Glc
Summary of the method: as §1

[4] = target: Fuc(a1-2)[GalNAc(a1-3)]Gal(b1-3)GalNAc(b1-3)Gal(a1-4)Gal(b1-4)Glc
Summary of the method: as §1

Fuc(a1-3)GlcNAc = target: Fuc(a1-3)GlcNAc
Summary of the method: as §1

Fuc(b1-3)GlcNAc = target: Fuc(b1-3)GlcNAc
Summary of the method: as §1

[5] = target: Gal(a1-3)Gal(b1-3)[Fuc(a1-4)]GlcNAc(b1-2)Man(a1-3)[Gal(a1-3)Gal(b1-3)[Fuc(a1-4)]GlcNAc(b1-2)Man(a1-6)]Man(b1-4)GlcNAc(b1-4)GlcNAc
Summary of the method: as §1

[6] = target: Gal(b1-3)GlcNAc(b1-6)GalNAc
Summary of the method: as §1

[7] = target: Gal(b1-3)[Neu5Ac(a2-6)]GalNAc
Summary of the method: as §1

[8] = target: Gal(b1-4)GlcNAc(b1-2)[Gal(b1-4)GlcNAc(b1-6)]Man(a1-6)[GlcNAc(b1-4)][Gal(b1-4)GlcNAc(b1-2)Man(a1-3)]Man(b1-4)GlcNAc(b1-4)GlcNAc
Summary of the method: as §1

[9] = target: Gal(b1-4)GlcNAc(b1-6)Gal(b1-4)GlcNAc
Summary of the method: as §1

[10] = target: Gal3S(b1-4)[Fuc(a1-3)]GlcNAc6S
Summary of the method: as §1

[11] = target: GlcNAc(a1-4)Gal(b1-4)GalNAc
Summary of the method: as §1

[12] = target: GlcNAc(b1-3)Gal(b1-4)GlcNAc(b1-3)Gal(b1-4)GlcNAc(b1-3)Gal(b1-4)GlcNAc(b1-2)Man(a1-3)[GlcNAc(b1-3)Gal(b1-4)GlcNAc(b1-3)Gal(b1-4)GlcNAc(b1-3)Gal(b1-4)GlcNAc(b1-2)Man(a1-6)]Man(b1-4)GlcNAc(b1-4)[Fuc(a1-6)]GlcNAc
Summary of the method: as §1

[13] = target: GlcNAc6S(b1-3)Gal(b1-4)GlcNAc
Summary of the method: as §1

Kdn(a2-3)Gal(b1-4)GlcNAc = target: Kdn(a2-3)Gal(b1-4)GlcNAc
Summary of the method: as §1

[14] = target: Man(a1-2)Man(a1-2)Man(a1-6)[Man(a1-3)]Man
Summary of the method: as §1

[15] = target: Man(a1-2)Man(a1-3)[Man(a1-2)Man(a1-6)]Man
Summary of the method: as §1

[16] = target: Man(a1-2)Man(a1-3)[Man(a1-2)Man(a1-6)]Man(a1-6)[Man(a1-2)Man(a1-2)Man(a1-3)]Man
Summary of the method: as §1

[17] = target: Man(a1-2)Man(a1-3)[Man(a1-2)Man(a1-6)]Man(a1-6)[Man(a1-2)Man(a1-2)Man(a1-3)]Man(b1-4)GlcNAc(b1-4)GlcNAc
Summary of the method: as §1

[18] = target: Man(a1-2)Man(a1-3)[Man(a1-6)]Man(a1-6)[Man(a1-2)Man(a1-3)]Man(b1-4)GlcNAc(b1-4)GlcNAc
Summary of the method: as §1

[19] = target: Man(a1-2)Man(a1-6)[Man(a1-3)]Man(a1-6)[Man(a1-2)Man(a1-2)Man(a1-3)]Man
Summary of the method: as §1

[20] = target: Man(a1-2)Man(a1-6)[Man(a1-3)]Man(a1-6)[Man(a1-2)Man(a1-2)Man(a1-3)]Man(b1-4)GlcNAc(b1-4)GlcNAc
Summary of the method: as §1

Man(a1-3)[Man(a1-6)]Man = target: Man(a1-3)[Man(a1-6)]Man
Summary of the method: as §1

[21] = target: Man(a1-3)[Man(a1-6)]Man(a1-6)[Man(a1-2)Man(a1-3)]Man(b1-4)GlcNAc(b1-4)GlcNAc
Summary of the method: as §1

[22] = target: Man(a1-3)[Man(a1-6)]Man(a1-6)[Man(a1-3)]Man(b1-4)GlcNAc(b1-4)GlcNAc
Summary of the method: as §1

[23] = target: Man(a1-3)[Man(a1-6)]Man(b1-4)GlcNAc(b1-4)GlcNAc
Summary of the method: as §1

[24] = target: Man(a1-3)[Man(a1-6)]Man(b1-4)GlcNAc(b1-4)[Fuc(a1-6)]GlcNAc
Summary of the method: as §1

Neu5Ac(a2-3)Gal = target: Neu5Ac(a2-3)Gal
Summary of the method: as §1

[25] = target: Neu5Ac(a2-3)Gal(b1-4)GlcNAc(b1-2)Man
Summary of the method: as §1

[26] = target: Neu5Ac(a2-3)Gal(b1-4)GlcNAc(b1-2)Man(a1-3)[Neu5Ac(a2-3)Gal(b1-4)GlcNAc(b1-2)Man(a1-6)]Man(b1-4)GlcNAc(b1-4)GlcNAc
Summary of the method: as §1

[27] = target: Neu5Ac(a2-3)Gal(b1-4)GlcNAc(b1-3)Gal(b1-3)GlcNAc
Summary of the method: as §1

[28] = target: Neu5Ac(a2-3)Gal(b1-4)GlcNAc(b1-3)Gal(b1-4)GlcNAc(b1-3)[Neu5Ac(a2-3)Gal(b1-4)GlcNAc(b1-3)Gal(b1-4)GlcNAc(b1-6)]GalNAc
Summary of the method: as §1

[29] = target: Neu5Ac(a2-3)Gal(b1-4)GlcNAc(b1-3)Gal(b1-4)[Fuc(a1-3)]GlcNAc
Summary of the method: as §1

[30] = target: Neu5Ac(a2-3)Gal(b1-4)[Fuc(a1-3)]GlcNAc
Summary of the method: as §1

[31] = target: Neu5Ac(a2-3)Gal(b1-4)[Fuc(a1-3)]GlcNAc(b1-6)[Gal(b1-3)]GalNAc
Summary of the method: as §1

[32] = target: Neu5Ac(a2-6)Gal(b1-4)GlcNAc(b1-2)Man(a1-3)[Man(a1-6)]Man(b1-4)GlcNAc(b1-4)GlcNAc
Summary of the method: as §1

[33] = target: Neu5Ac(a2-6)Gal(b1-4)GlcNAc(b1-2)[Neu5Ac(a2-6)Gal(b1-4)GlcNAc(b1-4)]Man(a1-3)[GlcNAc(b1-4)][Neu5Ac(a2-6)Gal(b1-4)GlcNAc(b1-4)Man(a1-6)]Man(b1-4)GlcNAc(b1-4)GlcNAc
Summary of the method: as §1

[34] = target: Neu5Ac(b2-6)Gal(b1-4)GlcNAc
Summary of the method: as §1

[35] = target: Neu5Gc(a2-8)Neu5Gc(a2-3)Gal(b1-4)GlcNAc
Summary of the method: as §1

B1: Banana lectin (Musa acuminata) (protein)
chain: MNGAIKVGAWGGNGGSAFDMGPAYRIISVKIFSGDVVDGVDVTFTYYGKTETRHYGGSGGTPHEIVLQEGEYLVGMAGEVANYTGAVVLGKLGFSTNKKAYGPFGNTGGTPFSLPIAAGKISGFFGRGGKFLDAIGVYLEPLEHHHHHH
glycan array binding signal (z-score) (Fuc(a1-2)Gal(b1-3)GlcNAc): -0.164
glycan array binding signal (z-score) [1]: -0.026
glycan array binding signal (z-score) [2]: -0.09
glycan array binding signal (z-score) [3]: -0.193
glycan array binding signal (z-score) [4]: -0.165
glycan array binding signal (z-score) (Fuc(a1-3)GlcNAc): -0.218
glycan array binding signal (z-score) (Fuc(b1-3)GlcNAc): -0.189
glycan array binding signal (z-score) [5]: 0.562
glycan array binding signal (z-score) [6]: -0.155
glycan array binding signal (z-score) [7]: -0.154
glycan array binding signal (z-score) [8]: -0.098
glycan array binding signal (z-score) [9]: -0.206
glycan array binding signal (z-score) [10]: -0.177
glycan array binding signal (z-score) [11]: -0.184
glycan array binding signal (z-score) [12]: -0.082
glycan array binding signal (z-score) [13]: -0.199
glycan array binding signal (z-score) (Kdn(a2-3)Gal(b1-4)GlcNAc): -0.189
glycan array binding signal (z-score) [14]: 8.2
glycan array binding signal (z-score) [15]: 2.21
glycan array binding signal (z-score) [16]: 7.07
glycan array binding signal (z-score) [17]: 5.46
glycan array binding signal (z-score) [18]: 4.86
glycan array binding signal (z-score) [19]: 5.72
glycan array binding signal (z-score) [20]: 10.1
glycan array binding signal (z-score) (Man(a1-3)[Man(a1-6)]Man): 6.01
glycan array binding signal (z-score) [21]: 11.3
glycan array binding signal (z-score) [22]: 5.96
glycan array binding signal (z-score) [23]: 4.6
glycan array binding signal (z-score) [24]: 1.98
glycan array binding signal (z-score) (Neu5Ac(a2-3)Gal): -0.212
glycan array binding signal (z-score) [25]: -0.188
glycan array binding signal (z-score) [26]: -0.182
glycan array binding signal (z-score) [27]: -0.175
glycan array binding signal (z-score) [28]: -0.109
glycan array binding signal (z-score) [29]: -0.179
glycan array binding signal (z-score) [30]: -0.19
glycan array binding signal (z-score) [31]: -0.16
glycan array binding signal (z-score) [32]: 0.399
glycan array binding signal (z-score) [33]: -0.177
glycan array binding signal (z-score) [34]: -0.184
glycan array binding signal (z-score) [35]: -0.162
